In PubChem BioAssay (Tox21):
Results filed as inconclusive are left out. Calls of active or inactive are those of the source. The call rests on the fitted dose curve; in most records, active means well fitted cell-killing curve with a large enough effect in the repeat runs; inconclusive means weak or mixed curves, or effect the other way; inactive means flat fitted curve, though single readings scatter.

Test: qHTS assay to identify small molecule agonists of the sonic hedgehog signaling (Shh) pathway - cell viability counter screen (AID 1259366); further: nearly all actives have a fitted effect of over 50% in size
Settings: NIH/3T3 Gli1-Luc viability, CellTiter-Fluor, 24 h; series mostly up to 92.4 µM; viability change, negative = cytotoxic: at the top concentration
Source text: National Center for Advancing Translational Sciences [NCATS]
NIH Chemical Genomics Center [NCGC]
U.S. Environmental Protection Agency [EPA]
National Institutes of Environmental Health Sciences [NIEHS]
National Toxicology Program [NTP]
U.S. Food and Drug Administration [FDA]
The sonic hedgehog (Shh) pathway is essential for normal embryonic development. Dysregulation of the Shh pathway can cause severe developmental defects in organs. Therefore chemicals that interfere with the pathway are potential developmental toxicants. A cell line designated 3T3Gli1-Luc (DMB/OARSA/CFSAN/FDA, Laurel, MD), a NIH/3T3 derived clone containing stably integrated Gli1-Luc reporter is used to detect chemical interference of the Shh pathway, by changes in the expression of the firefly Luc gene under the control of the Gli1 transcriptional response element. This cell line was used to screen Tox21 libraries for identifying and prioritizing the potential developmental toxicants that interfere Shh pathway. The cytotoxicity of the compounds was tested in parallel by measuring the cell viability using CellTiter-Fluor assay system (Promega, Madison, WI) in the same wells.
Tox21 Assay Protocol Summary:
3T3 Gli1-Luc cells were dispensed at 2,000 per well in 5uL of culture medium into white solid bottom 1536-well plates (Greiner Bio-One, Monroe, NC) using a Multidrop Combi (Thermo Scientific, Waltham, MA) dispenser. The assay plates were incubated at 37 C and 5% CO2 for 4hr, and then 23nL of compounds dissolved in DMSO and positive control were transferred using a Pintool station (Wako, San Diego, CA). The assay plates were incubated at 37C and 5% CO2 for 24hr. For viability read, after 23hr of compound treatment, 1uL of CellTiter-Fluor reagent (Promega Corporation, Madison, WI) was added to each well of the assay plates using Flying Reagent Dispenser (FRD, Aurora Discovery, San Diego, CA) and incubated the assay plates at 37C for 1hr. The fluorescence signal was quantified using a ViewLux plate reader (Perkin Elmer, Shelton, CT).
On the % scale 0 is the no-effect control and ±100 the full control effect; potency means the concentration at half of the fitted maximal effect.

| SMILES | viability change, negative = cytotoxic | Potency |
| --- | --- | --- |
| CCC(C)c1cc(C(C)(C)C)c(O)c(C(C)(C)C)c1 (stereo not given) | 0.289% (inactive) |  |
| Cn1c(=O)cc(Oc2ccc(F)cc2F)c2cnc(NCC(C)(C)O)nc21 | -20.1% (inactive) |  |
| C=C(C)C(=O)OCC | -14.4% (inactive) |  |
| Nc1c(CC(=O)O)cccc1C(=O)c1ccc(Br)cc1 | -5.84% [at 42.5 µM] (inactive) |  |
| CC(=O)[O][Al][O]C(C)=O | 28.8% (inactive) |  |
| CC(C)(COC(=O)c1ccccc1)COC(=O)c1ccccc1 | 8.05% (inactive) |  |
| CCCCCCCCCCO[C@@H]1O[C@H](CO)[C@@H](O)[C@H](O)[C@H]1O | 0.0726% (inactive) |  |
| Clc1ccc2c(c1)CCc1cccnc1C2=C1CCNCC1 |  | 11.9 µM (active) |
| Brc1c2ccccc2c(Br)c2ccccc12 | 2.56% [at 8.39 µM] (inactive) |  |
| CCN(CC)c1ccc2c(-c3ccccc3C(=O)O)c3ccc(=[N+](CC)CC)cc-3oc2c1 |  | 4.33 µM (active) |
| CCN(CC)CCNC(=O)c1cc(Br)c(N)cc1OC | -3.26% [at 42.5 µM] (inactive) |  |
| CCOc1ccc(N)c([N+](=O)[O-])c1 | -15.9% (inactive) |  |
| C=C1[C@H]2CC[C@@H]3[C@H]2C(C)(C)CCC[C@]13C | 1.04% (inactive) |  |
| COc1cc(C(=O)OCCCN2CCCN(CCCOC(=O)c3cc(OC)c(OC)c(OC)c3)CC2)cc(OC)c1OC |  | 6.68 µM (active) |
| O=CC1CC=CCC1 (stereo not given) | 0.34% (inactive) |  |
| CCC(=O)O[C@]1(C(=O)CCl)[C@@H](C)C[C@H]2[C@@H]3CCC4=CC(=O)C=C[C@]4(C)[C@@]3(F)[C@@H](O)C[C@@]21C | 7.98% [at 42.5 µM] (inactive) |  |
| Nc1ccc(S(=O)(=O)Nc2ccccc2)cc1 | -2.21% [at 42.5 µM] (inactive) |  |
| CCCCCCc1ccc(-c2ccc(C#N)cc2)cc1 | 1.92% (inactive) |  |
| O=P(O)(OCc1ccccc1)OCc1ccccc1 | 1.8% (inactive) |  |
| CC(=O)OC[C@H]1O[C@@H](n2ncc(=O)[nH]c2=O)[C@H](OC(C)=O)[C@@H]1OC(C)=O | 0.899% [at 42.5 µM] (inactive) |  |

| SMILES | viability change, negative = cytotoxic | Potency |
| --- | --- | --- |
| C=C1C(=C/C=C2\CCC[C@]3(C)[C@@H]([C@H](C)/C=C/[C@@H](O)C4CC4)CC[C@@H]23)C[C@@H](O)C[C@@H]1O | -26.9% [at 42.5 µM] (inactive) |  |
| O=C(O)C1(C(=O)O)CCC1.[NH2-].[NH2-].[Pt+2] | 4.08% [at 42.5 µM] (inactive) |  |
| CCC(Cl)CCC(Cl)C(Cl)CC(Cl)C(Cl)C(Cl)CCl (stereo not given) | 0.505% (inactive) |  |
| Nc1cccc([N+](=O)[O-])c1 | -0.278% (inactive) |  |
| COc1cc2nc(Cl)nc(N)c2cc1OC | -2.32% [at 42.5 µM] (inactive) |  |
| C[N+](C)(C)CCOC(=O)CCC(=O)OCC[N+](C)(C)C | 1.49% [at 42.5 µM] (inactive) |  |
| C[N+]1(C)CCC(OC(=O)C(O)(c2ccccc2)C2CCCC2)C1 (stereo not given) | 0.0173% [at 42.5 µM] (inactive) |  |
| NS(=O)(=O)c1ccc(N2CCCCS2(=O)=O)cc1 | -1.45% [at 42.5 µM] (inactive) |  |
| C/C=C(/C(=C/C)c1ccc(OC(C)=O)cc1)c1ccc(OC(C)=O)cc1 | -0.204% [at 42.5 µM] (inactive) |  |
| C=CC1CC2C=CC1C2 (stereo not given) | -0.848% (inactive) |  |
| O=C(CS)Nc1ccccc1 | 2.13% [at 42.5 µM] (inactive) |  |
| CCCCO | 0.978% (inactive) |  |
| COc1ccc2cccc(CCNC(C)=O)c2c1 | 0.449% [at 42.5 µM] (inactive) |  |
| Brc1c2ccccc2cc2ccccc12 | 0.721% (inactive) |  |
| CC(C)Nc1ccc(NC(C)C)c2c1C(=O)c1ccccc1C2=O | 2.41% [at 42.5 µM] (inactive) |  |
| COC(=O)c1ccc(I)cc1S(=O)(=O)NC(=O)Nc1nc(C)nc(OC)n1 | -0.305% (inactive) |  |
| C[C@H]1C[C@H]2[C@@H]3CCC4=CC(=O)C=C[C@]4(C)[C@@]3(Cl)[C@@H](O)C[C@]2(C)[C@@]1(O)C(=O)CO | 0.579% [at 42.5 µM] (inactive) |  |
| Nc1ccc([N+](=O)[O-])c(C(F)(F)F)c1 | 1.57% [at 42.5 µM] (inactive) |  |
| c1ccc(CNCCNCc2ccccc2)cc1 | 19% [at 42.5 µM] (inactive) |  |
| CCCCCCCCCCCCCCCCOS(=O)(=O)O | 0.911% [at 42.5 µM] (inactive) |  |
